This note sets out measurements from PubChem BioAssay (NCATS).

Results filed as inconclusive are left out. A call without a number means that no potency is given here. Calls of active or inactive are those of the source. Calls follow the shape of the dose curve; as a rule, active = well fitted curve in the direction sought with a large enough effect; inconclusive = small, poorly fitted or top-dose-only effect, or another doubt; inactive = no such curve, though single readings can be large; an effect the other way counts as inactive or inconclusive.

The first assay in a line: qHTS of pediatric cancer cell lines to identify multiple opportunities for drug repurposing: Primary screen for control Hh wild type fibroblast cells (AID 1347106).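 Also: a drop in luminescence marks cytotoxicity and a rise apparent proliferation; nearly all actives have a fitted effect of over 55% in size.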 Particulars: Hh wild-type fibroblast viability, CellTiter-Glo luminescence, 48 h; series mostly up to 46 µM. In outline:
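Viability after 48 h compound treatment at 37C, 500-1,000 cells/well, read as ATP luminescence with CellTiter-Glo. Primary screens used 11-point (MIPE, 0.78 nM-46 µM) or 8-point (NPC, 0.59 nM-46 µM) final concentrations; follow-up screens used 11-point dilutions.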
`CC(=O)NO`: the Potency entry was “inactive”.
For `CCOC(=O)C(C#N)=C(c1ccccc1)c1ccccc1`, the Potency entry was “inactive”.
In the case of `C[N+]1(C)CCC(=C(c2ccccc2)c2ccccc2)CC1`, the Potency result is “inactive”.
`Nc1ccc(C(=O)NCC(=O)O)cc1`: the Potency entry is “inactive”.
On to `O=C(CCN1CCN2CCCC2C1)N1c2ccccc2Sc2ccc(Cl)cc21` (configuration not stated), for which the Potency entry is “inactive”.
As for `Oc1ccccc1C=NCc1ccccc1`, the Potency result is “inactive”.
Take `CCOc1ccccc1OCCN[C@H](C)Cc1ccc(OC)c(S(N)(=O)=O)c1`: the Potency result is “inactive”.
Still for that read-out and setting: in the case of `CCNC(=O)/C=C/c1cccc(Br)c1` it was “inactive”; in that of `CCCCc1cc2ccccc2c(OCCN(C)C)n1`, “inactive”; in that of `CC(=O)O[C@]1(C(C)=O)CC[C@H]2[C@@H]3C=C(C)C4=CC(=O)CC[C@]4(C)[C@H]3CC[C@@]21C`, “inactive”.
Regarding `CCOCCn1c(N2CCCN(C)CC2)nc2ccccc21`, the Potency entry is “inactive”.
Regarding `C/C=C/C=N/NC(=O)c1ccncc1`, the Potency entry was “inactive”.
`CCc1oc2ccccc2c1C(=O)c1cc(Br)c(O)c(Br)c1`: the Potency result was “inactive”.
On to `COc1cc(C)nc(-n2nc(C)cc2OC)n1`, for which the Potency entry was “inactive”.
For the molecule `CNCCc1ccccn1`, the Potency entry was “inactive”.

The next assay is described as follows: qHTS of pediatric cancer cell lines to identify multiple opportunities for drug repurposing: Primary screen for Rh30 cells (AID 1347107). Also: nearly all actives have a fitted effect of over 75% in size. Particulars: Rh30 rhabdomyosarcoma viability, CellTiter-Glo luminescence, 48 h; series mostly up to 46 µM. In a few lines: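 Cells (500-1,000/well) rested 5 h, then received compounds for 48 h; metabolically active cells were measured by CellTiter-Glo luminescence. Final concentrations spanned up to 46 µM (MIPE, 11-point) or 0.59 nM-46 µM (NPC, 8-point) in primary screens, 11-point in follow-ups.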
For the molecule `CCCCN1C[C@H](O)[C@@H](O)[C@H](O)[C@H]1CO`, the Potency entry is “inactive”.
As to `CCC(C(=O)OCCOCCN(CC)CC)c1ccccc1` (configuration not stated), the Potency entry was “inactive”.
Turning to `NCc1ccccc1Sc1ccccc1CO`, the Potency result was “inactive”.
In the case of `CCCCCCCCCCCCCCCCO`, the Potency result was “inactive”.
Regarding `O=C(O)CCNC(=O)c1ccccc1`, the Potency entry is “inactive”.
Turning to `CCCCNc1ccc(C(=O)OCCOCCOCCOCCOCCOCCOCCOCCOCCOC)cc1`, the Potency entry was “inactive”.
Same read-out and setting: in the case of `CCCCCCCCCCCCCC(=O)OC(C)C` it was “inactive”.
As for `CCN(CC)CCOc1ccccc1C(=O)CCc1ccccc1`, the Potency entry is “inactive”.
For `O=S(c1cc(Cl)cc(Cl)c1O)c1cc(Cl)cc(Cl)c1O`, the Potency entry is “inactive”.
In the case of `CC[N+](C)(CC)CCOC(=O)C(O)(c1ccccc1)C1CCCCC1` (configuration not stated), the Potency result is “inactive”.
Still for that read-out and setting: in the case of `c1ccc(CC2=NCCN2)cc1` it was “inactive”.
Turning to `FC(F)(F)C(F)(F)C(F)(F)C(F)(F)C(F)(F)C(F)(F)C(F)(F)C(F)(F)Br`, the Potency entry was “inactive”.
Take `CCc1oc2ccccc2c1C(=O)c1cc(I)c(O)c(I)c1`: the Potency result is “inactive”.
For `O=C(Nc1cccc(C2=NCCN2)c1)Nc1cccc(C2=NCCN2)c1`, the Potency result is “inactive”.
Still for that read-out and setting: the entry for `O=C(O)Cc1csc(-c2ccc(Cl)cc2)n1` is “inactive”.
Same read-out and setting: the entry for `Cc1cc(C)cc(OCC2CNC(=O)O2)c1` (configuration not stated) is “inactive”; for `CC(C)Nc1cccnc1N1CCN(C(=O)c2cc3cc(NS(C)(=O)=O)ccc3[nH]2)CC1` it is “inactive”; for `CO[C@]12C[C@@H](COC(=O)c3cncc(Br)c3)CN(C)[C@@H]1Cc1cn(C)c3cccc2c13` it is “inactive”.
On to `O=C(O)CCc1nc2ccccc2[nH]1`, for which the Potency result was “inactive”.
Regarding `CC(C)(C)NCC(O)COc1cccc2c1C[C@H](O)[C@H](O)C2` (some centres not stated), the Potency entry is “inactive”.
With `C=C1c2cccc(O)c2C(O)=C2C(=O)[C@]3(O)C(O)=C(C(N)=O)C(=O)[C@@H](N(C)C)[C@@H]3[C@@H](O)[C@H]12`, the Potency result was “inactive”.
Still for that read-out and setting: the entry for `CC(=O)NO` is “inactive”; for `CCOC(=O)C(C#N)=C(c1ccccc1)c1ccccc1` it is “inactive”; for `C[N+]1(C)CCC(=C(c2ccccc2)c2ccccc2)CC1` it is “inactive”.
Regarding `Nc1ccc(C(=O)NCC(=O)O)cc1`, the Potency entry was “inactive”.
For the molecule `O=C(CCN1CCN2CCCC2C1)N1c2ccccc2Sc2ccc(Cl)cc21` (configuration not stated), the Potency result is “inactive”.
Still for that read-out and setting: the entry for `Oc1ccccc1C=NCc1ccccc1` is “inactive”.
On to `CCOc1ccccc1OCCN[C@H](C)Cc1ccc(OC)c(S(N)(=O)=O)c1`, for which the Potency result is “inactive”.
`CCNC(=O)/C=C/c1cccc(Br)c1`: the Potency result is “inactive”.
`CCCCc1cc2ccccc2c(OCCN(C)C)n1`: the Potency entry is “inactive”.
For the molecule `CC(=O)O[C@]1(C(C)=O)CC[C@H]2[C@@H]3C=C(C)C4=CC(=O)CC[C@]4(C)[C@H]3CC[C@@]21C`, the Potency entry is “inactive”.
Same read-out and setting: in the case of `CCOCCn1c(N2CCCN(C)CC2)nc2ccccc21` it was “inactive”; in that of `C/C=C/C=N/NC(=O)c1ccncc1`, “inactive”; in that of `CCc1oc2ccccc2c1C(=O)c1cc(Br)c(O)c(Br)c1`, “inactive”.
For the molecule `COc1cc(C)nc(-n2nc(C)cc2OC)n1`, the Potency entry is “inactive”.
As to `CNCCc1ccccn1`, the Potency result is “inactive”.

A short description of the next assay: qHTS of pediatric cancer cell lines to identify multiple opportunities for drug repurposing: Primary screen for Rh41 cells (AID 1347108).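 Also: luminescence drop marks cytotoxic hits; nearly all actives have a fitted effect of over 70% in size.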 The settings on record: Rh41 rhabdomyosarcoma viability, CellTiter-Glo luminescence, 48 h; series mostly up to 46 µM. In outline: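 Plated cells (500-1,000 per well, growth media) were allowed to settle for 5 hours, treated with compound dilutions for 48 hours, then lysed with CellTiter-Glo for 15 min at room temperature before luminescence reading.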
(In general: qHTS replaces the single test concentration by a dilution series.)
As for `CCCCN1C[C@H](O)[C@@H](O)[C@H](O)[C@H]1CO`, the Potency result was “inactive”.
In the case of `CCC(C(=O)OCCOCCN(CC)CC)c1ccccc1` (configuration not stated), the Potency entry was “inactive”.
`NCc1ccccc1Sc1ccccc1CO`: the Potency entry is “inactive”.
For `CCCCCCCCCCCCCCCCO`, the Potency result is “inactive”.
Still for that read-out and setting: in the case of `O=C(O)CCNC(=O)c1ccccc1` it was “inactive”; in that of `CCCCNc1ccc(C(=O)OCCOCCOCCOCCOCCOCCOCCOCCOCCOC)cc1`, “inactive”; in that of `CCCCCCCCCCCCCC(=O)OC(C)C`, “inactive”.
On to `CCN(CC)CCOc1ccccc1C(=O)CCc1ccccc1`, for which the Potency entry is “inactive”.
`O=S(c1cc(Cl)cc(Cl)c1O)c1cc(Cl)cc(Cl)c1O`: the Potency result was “inactive”.
Same read-out and setting: in the case of `CC[N+](C)(CC)CCOC(=O)C(O)(c1ccccc1)C1CCCCC1` (configuration not stated) it was “inactive”.
As to `c1ccc(CC2=NCCN2)cc1`, the Potency result was “inactive”.
Consider `FC(F)(F)C(F)(F)C(F)(F)C(F)(F)C(F)(F)C(F)(F)C(F)(F)C(F)(F)Br`, for which the Potency entry is “inactive”.
For `CCc1oc2ccccc2c1C(=O)c1cc(I)c(O)c(I)c1`, the Potency result was “inactive”.
As to `O=C(Nc1cccc(C2=NCCN2)c1)Nc1cccc(C2=NCCN2)c1`, the Potency entry is “inactive”.
On to `O=C(O)Cc1csc(-c2ccc(Cl)cc2)n1`, for which the Potency entry was “inactive”.
Regarding `Cc1cc(C)cc(OCC2CNC(=O)O2)c1` (configuration not stated), the Potency entry is “inactive”.
`CC(C)Nc1cccnc1N1CCN(C(=O)c2cc3cc(NS(C)(=O)=O)ccc3[nH]2)CC1`: the Potency entry is “inactive”.
As for `CO[C@]12C[C@@H](COC(=O)c3cncc(Br)c3)CN(C)[C@@H]1Cc1cn(C)c3cccc2c13`, the Potency entry is “inactive”.
On the same count and under the same terms, the entry for `O=C(O)CCc1nc2ccccc2[nH]1` is “inactive”; for `CC(C)(C)NCC(O)COc1cccc2c1C[C@H](O)[C@H](O)C2` (some centres not stated) it is “inactive”; for `C=C1c2cccc(O)c2C(O)=C2C(=O)[C@]3(O)C(O)=C(C(N)=O)C(=O)[C@@H](N(C)C)[C@@H]3[C@@H](O)[C@H]12` it is “inactive”.
Take `CC(=O)NO`: the Potency entry was “inactive”.
With `CCOC(=O)C(C#N)=C(c1ccccc1)c1ccccc1`, the Potency result is “inactive”.
Same read-out and setting: in the case of `C[N+]1(C)CCC(=C(c2ccccc2)c2ccccc2)CC1` it was “inactive”; in that of `Nc1ccc(C(=O)NCC(=O)O)cc1`, “inactive”.
Consider `O=C(CCN1CCN2CCCC2C1)N1c2ccccc2Sc2ccc(Cl)cc21` (configuration not stated), for which the Potency entry was “inactive”.
Same read-out and setting: in the case of `Oc1ccccc1C=NCc1ccccc1` it was “inactive”; in that of `CCOc1ccccc1OCCN[C@H](C)Cc1ccc(OC)c(S(N)(=O)=O)c1`, “inactive”.
Take `CCNC(=O)/C=C/c1cccc(Br)c1`: the Potency entry was “inactive”.
For `CCCCc1cc2ccccc2c(OCCN(C)C)n1`, the Potency result is “inactive”.
As to `CC(=O)O[C@]1(C(C)=O)CC[C@H]2[C@@H]3C=C(C)C4=CC(=O)CC[C@]4(C)[C@H]3CC[C@@]21C`, the Potency result is “inactive”.
With `CCOCCn1c(N2CCCN(C)CC2)nc2ccccc21`, the Potency entry is “inactive”.
On the same count and under the same terms, in the case of `C/C=C/C=N/NC(=O)c1ccncc1` it was “inactive”; in that of `CCc1oc2ccccc2c1C(=O)c1cc(Br)c(O)c(Br)c1`, “inactive”.
As to `COc1cc(C)nc(-n2nc(C)cc2OC)n1`, the Potency entry is “inactive”.
For `CNCCc1ccccn1`, the Potency result is “inactive”.
